# According to ChEMBL document CHEMBL3988442, “University of Dundee, Small-Polar-MMV Screening Library” (2021):
# For part of these data: Measured potencies and affinities stand elsewhere.
# How the values were obtained:
# Parameters in all cases: scale not given: direction of the effect not stated beside the values
# [1] = target: Protein translocase subunit SecA (Escherichia coli (strain K12)) (UniProt P10408); assay: Assay to Identify E. coli SecA ATPase Inhibitors; type: functional; settings: 30 µM
# [2] = target: T1, Ubiquitin-activating enzyme e1, putative (Leishmania donovani (strain BPK282A1)) (UniProt E9BSI1); assay: Leishmania donovani Ubiquitin Activating Enzyme (LdE1); type: functional; settings: 30 µM
# T1 sequence (whole entry): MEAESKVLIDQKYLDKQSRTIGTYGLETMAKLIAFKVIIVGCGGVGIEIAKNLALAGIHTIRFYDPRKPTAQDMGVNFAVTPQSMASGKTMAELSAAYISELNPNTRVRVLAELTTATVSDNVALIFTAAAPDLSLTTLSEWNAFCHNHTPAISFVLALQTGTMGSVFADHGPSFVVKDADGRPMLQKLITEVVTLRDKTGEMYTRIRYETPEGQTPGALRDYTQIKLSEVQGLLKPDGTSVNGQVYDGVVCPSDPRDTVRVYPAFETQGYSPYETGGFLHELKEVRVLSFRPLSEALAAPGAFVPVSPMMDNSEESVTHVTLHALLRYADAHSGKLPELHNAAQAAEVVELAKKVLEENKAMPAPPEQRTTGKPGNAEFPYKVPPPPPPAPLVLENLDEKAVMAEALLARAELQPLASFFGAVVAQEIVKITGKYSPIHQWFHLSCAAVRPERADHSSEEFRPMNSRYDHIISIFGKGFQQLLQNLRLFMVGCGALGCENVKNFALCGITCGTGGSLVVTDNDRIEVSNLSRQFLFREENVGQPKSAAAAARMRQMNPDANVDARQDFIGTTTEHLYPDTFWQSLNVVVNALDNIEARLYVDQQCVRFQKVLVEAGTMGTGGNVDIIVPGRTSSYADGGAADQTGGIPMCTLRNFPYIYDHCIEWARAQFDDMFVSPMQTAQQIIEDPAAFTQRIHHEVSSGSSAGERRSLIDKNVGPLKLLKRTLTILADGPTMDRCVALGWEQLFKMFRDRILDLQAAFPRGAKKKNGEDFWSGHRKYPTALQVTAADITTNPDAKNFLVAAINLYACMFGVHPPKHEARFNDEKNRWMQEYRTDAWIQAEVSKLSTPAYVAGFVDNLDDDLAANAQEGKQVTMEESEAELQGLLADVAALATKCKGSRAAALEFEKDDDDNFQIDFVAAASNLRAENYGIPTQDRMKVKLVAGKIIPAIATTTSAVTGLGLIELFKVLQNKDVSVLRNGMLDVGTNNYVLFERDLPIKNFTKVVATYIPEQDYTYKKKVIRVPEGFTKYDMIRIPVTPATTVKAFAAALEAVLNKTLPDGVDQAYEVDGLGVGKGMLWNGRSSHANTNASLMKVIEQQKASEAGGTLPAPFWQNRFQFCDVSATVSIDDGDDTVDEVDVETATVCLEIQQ
# [3] = target: T2, Aspartate--tRNA(Asp/Asn) ligase (Mycobacterium tuberculosis (strain ATCC 25618 / H37Rv)) (UniProt P9WFW3); assay: Assay for Asp RNA synthetase-1 from Mycobacterium tuberculosis; type: functional; settings: 30 µM; note: in the data most compounds retested in dose-response had high values
# T2 sequence (whole entry): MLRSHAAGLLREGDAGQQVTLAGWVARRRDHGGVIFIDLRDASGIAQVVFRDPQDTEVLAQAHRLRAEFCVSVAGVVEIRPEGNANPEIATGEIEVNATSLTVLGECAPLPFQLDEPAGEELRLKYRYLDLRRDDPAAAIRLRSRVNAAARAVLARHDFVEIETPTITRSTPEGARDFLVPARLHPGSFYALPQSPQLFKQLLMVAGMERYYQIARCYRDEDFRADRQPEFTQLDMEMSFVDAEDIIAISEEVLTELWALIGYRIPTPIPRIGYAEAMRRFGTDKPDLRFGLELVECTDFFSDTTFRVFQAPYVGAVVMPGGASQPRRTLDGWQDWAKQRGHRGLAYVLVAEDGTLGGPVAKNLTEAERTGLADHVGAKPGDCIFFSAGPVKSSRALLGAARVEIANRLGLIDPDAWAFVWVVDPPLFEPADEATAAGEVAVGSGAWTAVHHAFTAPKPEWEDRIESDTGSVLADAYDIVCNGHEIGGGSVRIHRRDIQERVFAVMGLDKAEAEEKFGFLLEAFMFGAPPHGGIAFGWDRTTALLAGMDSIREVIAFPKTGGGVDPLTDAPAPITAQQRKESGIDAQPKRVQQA
# [4] = target: Sialic acid-binding Ig-like lectin 9 (Homo sapiens) (UniProt Q9Y336); assay: Hs-Siglec9 ALPHAscreen SOP 20170721; settings: 10 µM
# Trypanosoma cruzi = assay: Trypanosoma cruzi phosphomannomutase and mannose-1-phosphate guanylyltransferase assay; type: functional; settings: 10 µM
# [5] = target: T3, Arginase-2, mitochondrial (Homo sapiens) (UniProt P78540); assay: in vitro enzyme assay to detect the production of urea directly proportional to the activity of Arginase II; type: functional; settings: 33.3 µM; note: in the data most compounds retested in dose-response had high values
# T3 sequence (whole entry): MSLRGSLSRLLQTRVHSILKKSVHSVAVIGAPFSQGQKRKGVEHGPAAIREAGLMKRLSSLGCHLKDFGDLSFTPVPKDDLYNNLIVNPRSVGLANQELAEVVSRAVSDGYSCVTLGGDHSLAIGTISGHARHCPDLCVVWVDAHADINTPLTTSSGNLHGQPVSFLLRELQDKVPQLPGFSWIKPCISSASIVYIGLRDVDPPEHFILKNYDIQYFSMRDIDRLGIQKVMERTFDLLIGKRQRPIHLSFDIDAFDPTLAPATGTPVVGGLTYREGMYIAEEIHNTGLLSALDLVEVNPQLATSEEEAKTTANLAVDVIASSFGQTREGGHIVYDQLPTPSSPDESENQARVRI
# [6] = target: T4, Proteasome subunit beta (Trypanosoma cruzi) (UniProt O96673); assay: Trypanosoma cruzi proteasome chymotrypsin-like activity (TcProtChymo) assay.; note: in the data most compounds retested in dose-response had high values; type: functional; settings: 9.37 µM
# T4 sequence (whole entry): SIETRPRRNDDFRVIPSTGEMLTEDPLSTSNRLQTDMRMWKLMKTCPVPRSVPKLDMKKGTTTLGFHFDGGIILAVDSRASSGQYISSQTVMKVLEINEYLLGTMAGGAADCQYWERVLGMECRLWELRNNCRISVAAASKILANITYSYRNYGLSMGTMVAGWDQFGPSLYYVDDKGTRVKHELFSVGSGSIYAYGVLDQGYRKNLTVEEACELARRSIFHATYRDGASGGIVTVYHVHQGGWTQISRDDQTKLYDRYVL
# Homo sapiens = species: Homo sapiens; assay: To identify inhibition of the IFN signalling (Jak-Stat) pathway via expression of an eGFP reporter gene under the control of an IFN-stimulated response element (ISRE) containing MxA promoter.; type: functional; settings: 30 µM
# [7] = target: Shiga toxin 2 (Escherichia coli O157:H7) (UniProt P09385+P09386); assay: E. coli 0.157:H7 Shiga Toxin SOP - stx2 screening assay; type: functional; settings: 30 µM
# [8] = target: T5, Tyrosyl-tRNA synthetase, putative (Trypanosoma cruzi (strain CL Brener)) (UniProt Q4DSP6); assay: Trypanosoma cruzi tyrosyl tRNA synthetase (TcYRS) _High Tyrosine SOP; type: functional; settings: 30 µM; note: in the data most compounds retested in dose-response had high values
# T5 sequence (whole entry): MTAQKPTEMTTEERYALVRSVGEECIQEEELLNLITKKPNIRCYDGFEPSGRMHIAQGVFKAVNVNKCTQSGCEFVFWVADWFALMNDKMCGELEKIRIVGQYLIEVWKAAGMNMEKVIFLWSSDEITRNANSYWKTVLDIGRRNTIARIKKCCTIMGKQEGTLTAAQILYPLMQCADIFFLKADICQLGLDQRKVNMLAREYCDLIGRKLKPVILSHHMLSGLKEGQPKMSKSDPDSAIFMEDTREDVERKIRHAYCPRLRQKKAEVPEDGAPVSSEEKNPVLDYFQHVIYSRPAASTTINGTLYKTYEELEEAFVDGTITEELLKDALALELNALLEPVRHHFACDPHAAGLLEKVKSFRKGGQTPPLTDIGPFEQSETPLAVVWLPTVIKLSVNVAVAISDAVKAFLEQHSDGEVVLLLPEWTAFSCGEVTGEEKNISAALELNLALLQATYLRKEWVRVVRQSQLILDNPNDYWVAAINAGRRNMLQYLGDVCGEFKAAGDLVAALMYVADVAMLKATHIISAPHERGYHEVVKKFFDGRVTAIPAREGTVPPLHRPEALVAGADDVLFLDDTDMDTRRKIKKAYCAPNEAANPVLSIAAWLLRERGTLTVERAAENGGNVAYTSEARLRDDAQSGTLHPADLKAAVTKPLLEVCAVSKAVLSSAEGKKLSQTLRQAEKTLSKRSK
# [9] = target: T5, Tyrosyl-tRNA synthetase, putative (Trypanosoma cruzi (strain CL Brener)); assay: Trypanosoma cruzi tyrosyl tRNA synthetase (TcYRS) SOP; type: functional; settings: 30 µM
# [10] = target: Chromo domain-containing protein 1 (Saccharomyces cerevisiae (strain ATCC 204508 / S288c) (Baker's yeast)) (UniProt P32657); assay: ScCHD-1 Enzyme Inhibition Assay; type: functional; settings: 30 µM; note: in the data most compounds retested in dose-response had high values
# [11] = target: AMP-activated protein kinase, AMPK (Homo sapiens) (UniProt P54646+O43741+P54619+Q9UGJ0+Q9Y478+Q13131+Q9UGI9); assay: AMP-dependent Kinase enzyme assay. An in vitro enzyme assay that detects ADP turnover that is directly proportional to AMPK activity. This uses naive AMPK that is activated during the assay with MK-8722; type: functional; settings: 30 µM
# Chain of Chromo domain-containing protein 1 (Saccharomyces cerevisiae (strain ATCC 204508 / S288c) (Baker's yeast)) (P32657 whole entry, the tested form may be a part): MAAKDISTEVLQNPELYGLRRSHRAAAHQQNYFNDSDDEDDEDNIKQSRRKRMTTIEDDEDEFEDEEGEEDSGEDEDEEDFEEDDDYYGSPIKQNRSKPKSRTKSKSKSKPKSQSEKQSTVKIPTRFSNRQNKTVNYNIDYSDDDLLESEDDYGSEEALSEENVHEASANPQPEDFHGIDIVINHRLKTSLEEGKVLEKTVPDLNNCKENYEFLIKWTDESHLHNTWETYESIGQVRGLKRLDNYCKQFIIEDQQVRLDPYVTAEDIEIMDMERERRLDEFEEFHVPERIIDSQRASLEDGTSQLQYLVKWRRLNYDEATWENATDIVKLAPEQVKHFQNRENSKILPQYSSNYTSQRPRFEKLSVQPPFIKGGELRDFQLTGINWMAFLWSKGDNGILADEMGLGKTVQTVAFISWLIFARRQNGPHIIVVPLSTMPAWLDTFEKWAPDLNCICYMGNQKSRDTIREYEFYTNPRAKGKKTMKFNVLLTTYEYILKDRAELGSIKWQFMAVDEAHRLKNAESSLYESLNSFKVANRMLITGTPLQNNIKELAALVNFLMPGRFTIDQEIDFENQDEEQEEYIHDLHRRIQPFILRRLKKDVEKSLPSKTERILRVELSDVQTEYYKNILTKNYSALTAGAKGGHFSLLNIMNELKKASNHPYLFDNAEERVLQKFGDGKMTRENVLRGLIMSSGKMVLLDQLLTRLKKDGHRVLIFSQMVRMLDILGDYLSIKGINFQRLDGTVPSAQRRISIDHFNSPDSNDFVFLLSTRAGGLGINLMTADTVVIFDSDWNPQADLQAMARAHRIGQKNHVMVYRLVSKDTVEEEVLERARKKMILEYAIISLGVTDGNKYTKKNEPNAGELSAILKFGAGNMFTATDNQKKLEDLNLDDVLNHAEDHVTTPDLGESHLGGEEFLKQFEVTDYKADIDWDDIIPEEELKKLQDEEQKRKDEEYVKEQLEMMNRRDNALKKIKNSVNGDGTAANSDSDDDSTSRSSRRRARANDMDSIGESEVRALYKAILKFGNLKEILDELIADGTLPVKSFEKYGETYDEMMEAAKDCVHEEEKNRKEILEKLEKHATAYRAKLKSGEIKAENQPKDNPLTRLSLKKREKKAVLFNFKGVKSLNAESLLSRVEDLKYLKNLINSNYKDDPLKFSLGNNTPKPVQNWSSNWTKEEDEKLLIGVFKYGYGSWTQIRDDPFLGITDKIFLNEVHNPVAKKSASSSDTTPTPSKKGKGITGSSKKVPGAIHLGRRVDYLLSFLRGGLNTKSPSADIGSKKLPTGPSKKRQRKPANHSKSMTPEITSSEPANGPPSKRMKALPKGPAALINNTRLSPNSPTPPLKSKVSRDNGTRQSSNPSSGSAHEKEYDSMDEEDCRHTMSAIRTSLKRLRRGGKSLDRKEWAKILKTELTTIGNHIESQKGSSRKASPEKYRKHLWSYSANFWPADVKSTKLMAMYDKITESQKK
# Chain of Protein translocase subunit SecA (Escherichia coli (strain K12)) (P10408 whole entry): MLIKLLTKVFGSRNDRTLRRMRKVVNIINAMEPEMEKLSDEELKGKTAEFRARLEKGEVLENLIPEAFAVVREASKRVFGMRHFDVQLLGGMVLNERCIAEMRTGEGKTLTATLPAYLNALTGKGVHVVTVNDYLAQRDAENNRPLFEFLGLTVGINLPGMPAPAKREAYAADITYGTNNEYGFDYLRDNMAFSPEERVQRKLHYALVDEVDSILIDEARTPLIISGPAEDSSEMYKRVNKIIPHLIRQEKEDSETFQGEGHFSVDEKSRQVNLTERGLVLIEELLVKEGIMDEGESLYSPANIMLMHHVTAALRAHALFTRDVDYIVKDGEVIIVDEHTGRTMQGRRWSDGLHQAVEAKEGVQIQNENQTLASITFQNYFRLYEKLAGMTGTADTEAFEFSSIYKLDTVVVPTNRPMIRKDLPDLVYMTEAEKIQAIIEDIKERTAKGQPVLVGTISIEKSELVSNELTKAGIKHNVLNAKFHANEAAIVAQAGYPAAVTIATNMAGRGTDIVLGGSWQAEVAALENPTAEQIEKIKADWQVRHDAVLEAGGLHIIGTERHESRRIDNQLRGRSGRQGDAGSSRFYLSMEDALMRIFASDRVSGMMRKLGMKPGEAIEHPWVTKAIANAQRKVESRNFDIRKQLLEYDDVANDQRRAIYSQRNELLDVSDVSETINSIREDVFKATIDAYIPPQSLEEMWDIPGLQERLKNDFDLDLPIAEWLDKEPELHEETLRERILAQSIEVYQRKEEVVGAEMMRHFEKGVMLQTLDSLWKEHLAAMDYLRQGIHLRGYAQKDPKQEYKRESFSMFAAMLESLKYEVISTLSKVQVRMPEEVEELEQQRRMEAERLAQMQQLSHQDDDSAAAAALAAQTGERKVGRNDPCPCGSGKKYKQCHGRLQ
# Chain of Sialic acid-binding Ig-like lectin 9 (Homo sapiens) (Q9Y336 whole entry): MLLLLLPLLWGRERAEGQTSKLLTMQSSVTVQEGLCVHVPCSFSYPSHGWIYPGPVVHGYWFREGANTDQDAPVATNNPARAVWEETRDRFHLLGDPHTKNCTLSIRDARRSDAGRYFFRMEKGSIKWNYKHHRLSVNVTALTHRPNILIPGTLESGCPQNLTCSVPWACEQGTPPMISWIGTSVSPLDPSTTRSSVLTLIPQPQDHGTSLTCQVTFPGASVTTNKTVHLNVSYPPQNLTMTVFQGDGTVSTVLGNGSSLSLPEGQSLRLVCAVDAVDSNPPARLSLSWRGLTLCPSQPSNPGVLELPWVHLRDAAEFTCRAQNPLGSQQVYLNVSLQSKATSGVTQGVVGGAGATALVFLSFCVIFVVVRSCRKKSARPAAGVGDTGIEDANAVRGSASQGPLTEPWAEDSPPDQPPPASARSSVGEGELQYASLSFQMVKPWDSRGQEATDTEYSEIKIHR
SMILES,Percent Effect [1] [%],Percent Effect [2] [%],Percent Effect [3] [%],Percent Effect [4] [%],Percent Effect (Trypanosoma cruzi) [%],Percent Effect [5] [%],Percent Effect [6] [%],Percent Effect (Homo sapiens) [%],Percent Effect [7] [%],Percent Effect [8] [%],Percent Effect [9] [%],Percent Effect [10] [%],Percent Effect [11] [%]
CN(C)CCN1CCCC12CCN(C(=O)c1cccnc1)CC2,-0.609,3.9,1.98,-1.37,0.563,4.11,8.5,-12.2,-15.3,3.87,7.5,1.23,
Cc1noc(C)c1CN1CCO[C@H]2CN(CC3CC3)C[C@H]21,-4.84,11.7,-1.48,9.57,4.58,3.24,18.4,2.94,-2.75,8.95,20.5,12.9,
NCC1[C@H]2CN(CCc3ccccc3)C[C@@H]12 (stereo partly drawn),-7.01,14.3,2.14,-1.73,-4.5,-1.37,11.1,15.4,-0.684,6.76,0,-10.2,
Cc1noc(C)c1CN1CCO[C@H]2CNC[C@H]21,-3.48,9.09,7.37,-4.93,-4.19,-2.02,20,8.41,2.96,0.526,7.69,-4.21,
COCCNC(=O)[C@@]12CCO[C@@H]1CCN(Cc1c(C)noc1C)C2,-4.83,14.3,11.2,-7.07,1.85,3.24,8.91,-9.54,-12.8,14.2,12.8,-1.61,
Cc1ccccc1CC(=O)N1CCN(C2CCOC2=O)CC1 (stereo not drawn),-3.96,13.5,-0.136,2.56,-5.75,-2.81,7.03,11.9,23.2,10.3,16.1,-7.37,-7.8
O=C1CC2(CCCNC2)C(=O)N1Cc1ccccc1 (stereo not drawn),-1.32,-16.9,1.23,-1.16,-6.57,0.457,16.4,15,2.48,2.9,0,-9.23,
CCc1noc(C(C)N2CCNCC2)n1 (stereo not drawn),-5.07,5.33,-11.9,0.232,-0.602,-2.22,13.3,-0.55,6.76,2.63,2.56,-9.82,
Cc1noc(C)c1CN1CCCC2(CCN(C(=O)CC3CC3)C2)C1 (stereo not drawn),-8.86,3.9,1.46,3.29,-0.375,2.74,1.97,12.4,-4.85,1.93,-10,-8.2,
NC(=O)CN1CCCN(C(=O)Cc2ccc3ccccc3c2)CC1,-7.48,0,2.66,1.74,-13.2,-6.21,0.594,24.3,-25.4,-0.526,-5.13,-8.56,
NC(=O)CN1CCCN(C(=O)Cc2ccc(F)c(Br)c2)CC1,-6.33,10.7,-0.338,-0.341,-3.61,-0.444,12.6,-6.89,-17.2,4.74,7.69,-9.76,
c1ccc(N2CCCC3(CCN(Cc4nccs4)C3)C2)nc1 (stereo not drawn),-1.98,14.3,-1.46,3.73,0.75,-5.94,18.4,4.2,7.26,10.6,20,-11.5,
Cc1noc(C)c1CN1CCCC2(CCN(C(=O)NC3CC3)C2)C1 (stereo not drawn),-2.63,22.1,0.865,-1.1,-3.94,5.94,17.2,16.8,-1.92,13.5,15,-10.3,
COCC1CC2(CCN(Cc3ccccn3)CC2)CN1C(C)C (stereo not drawn),-6.44,6.49,4.1,6.75,7.11,-8.1,7.5,2.62,-1.31,3.68,12.8,2.02,
Cc1cccc(CN2CC[C@@H]3[C@@H]2CCN3C(=O)c2cnoc2C)n1,-3.21,10.8,-2.46,-1.95,5.27,34.2,10.7,7.71,5.3,3.96,15.8,-1.59,-5.71
O=C([C@H]1C[C@H]2OCC[C@H]2N(Cc2ccncc2)C1)N1CCCCO1,-5.42,18.7,0.349,-0.793,5.6,-46.4,15.9,-2.86,-11.8,8.33,25,-6.46,-3.96
CC(C)c1nccc([C@H]2C[C@@H]3CCN(Cc4ccoc4)C[C@H]3O2)n1,-3.97,-6.49,-4.77,-2.81,6.13,-6.48,16.7,-14.2,3.27,5.79,0,-1.73,
CNCCc1nc2cc(F)ccc2[nH]1,-3.21,0,5.99,-3.69,-6.13,5.21,5.23,4.18,,-4.92,-8.64,-3.45,-8.1
CCCN1C(=O)CC2(CCCNC2)C1=O (stereo not drawn),-4.19,11.7,3.28,-2.44,-1.13,-0.913,3.86,-15.1,2.28,1.93,7.5,-2.73,
COc1ccc(C(=O)C2CCCN(Cc3ccc(C)o3)C2)c(OC)c1 (stereo not drawn),-3.9,-5.41,-4.91,3.98,-2.04,1.75,7.71,-5.12,-2.98,1.6,7.32,2.92,
